Compounds with a hit are over-represented: about 12% of the library has one in this group of screens.
JMJD2A Tudor: blocks the human JMJD2A Tudor domain. O75164. AlphaScreen JMJD2A-Tudor / H3K4me3 peptide binding. Potency, µM (titrated, usually from 114 µM), for inactives: at the top dose activity change, negative = inhibition, hits mostly inhibitors. 390,000 tested, 4.4% active. AID 504339; also: % is scaled to controls: 0 for no effect and ±100 for the full control effect; nearly all actives have a fitted effect of over 50% in size
BAZ2B inh: blocks human BAZ2B | Q9UIF8 | AlphaScreen BAZ2B-H3K14Ac peptide displacement | Potency, µM (series often up to 114 µM), for inactives: at the top dose activity change, negative = inhibition, hits mostly inhibitors | 360,000 tested, 4.4% active; also: % is scaled to controls: 0 for no effect and ±100 for the full control effect; nearly all actives have a fitted effect of over 60% in size
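BAZ2B 50 nM plus b-H3(5-23)K14Ac 50 nM, PBS pH 7.4/0.01% Tween-20, 30 min RT; compound added (max 110 uM), 30 min RT; streptavidin donor/Ni-chelate acceptor beads 10 ug/mL final, 20 min dark; AlphaScreen read.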
G9a inh: blocks human histone lysine methyltransferase G9a; G9a H3K9 monomethylation, AlphaScreen, 2 h; Potency, µM (series often up to 102 µM), inactives show at the highest dose activity, negative = inhibition, hits mostly inhibitors; 350,000 tested, 8.8% active; AID 504332; also: % is scaled to controls: 0 for no effect and ±100 for the full control effect; nearly all actives have a fitted effect of over 75% in size
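Chemiluminescent proximity detection of H3K9 monomethylation, read after 10 min bead incubation in the dark. Reaction: 20 nM G9a, 500 nM biotin-H3K9 peptide, 20 uM SAM cofactor, 2 h, room temperature, following 15 min enzyme-compound preincubation.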
L3MBTL1 block: blocks human L3MBTL1 | Q9Y468 | AlphaScreen L3MBTL1–H3K9me1 peptide binding | Potency, µM (doses to about 57.1 µM), without a hit: at the highest dose activity, negative = inhibition, usual class: inhibitors | 230,000 tested, 0.66% active; also: % is scaled to controls: 0 for no effect and ±100 for the full control effect; nearly all actives have a fitted effect of over 60% in size
Target sequence (Q9Y468 whole entry, looked up): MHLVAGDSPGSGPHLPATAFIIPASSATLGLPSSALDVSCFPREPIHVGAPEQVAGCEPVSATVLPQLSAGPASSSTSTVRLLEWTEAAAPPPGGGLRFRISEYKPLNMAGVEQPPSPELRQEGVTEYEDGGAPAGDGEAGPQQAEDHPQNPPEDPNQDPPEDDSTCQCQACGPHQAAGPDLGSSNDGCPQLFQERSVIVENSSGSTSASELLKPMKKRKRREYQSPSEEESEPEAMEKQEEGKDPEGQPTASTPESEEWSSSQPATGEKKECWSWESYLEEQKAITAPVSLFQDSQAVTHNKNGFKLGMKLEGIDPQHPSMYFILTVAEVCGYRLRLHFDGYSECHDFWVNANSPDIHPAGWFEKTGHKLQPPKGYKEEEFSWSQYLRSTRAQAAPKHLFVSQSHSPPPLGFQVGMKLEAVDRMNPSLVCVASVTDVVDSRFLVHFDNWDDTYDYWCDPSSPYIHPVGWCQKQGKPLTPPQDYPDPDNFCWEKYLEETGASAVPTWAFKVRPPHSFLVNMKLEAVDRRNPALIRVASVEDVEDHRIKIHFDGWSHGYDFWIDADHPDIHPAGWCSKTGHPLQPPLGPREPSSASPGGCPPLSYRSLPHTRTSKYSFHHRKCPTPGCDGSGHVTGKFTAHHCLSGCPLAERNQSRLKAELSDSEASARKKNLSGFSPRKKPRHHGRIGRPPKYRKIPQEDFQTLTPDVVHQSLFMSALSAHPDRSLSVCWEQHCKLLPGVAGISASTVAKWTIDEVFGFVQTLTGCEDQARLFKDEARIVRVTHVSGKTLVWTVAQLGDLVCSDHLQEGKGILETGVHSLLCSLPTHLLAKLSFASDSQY
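Read-out is AlphaScreen signal from streptavidin donor and nickel chelate acceptor beads (10 ug/mL final each) bridging L3MBTL1 (50 nM) and biotinylated K9-monomethylated H3(1-15) peptide (75 nM), after 30 min compound exposure at room temperature.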
Sfp inh: inhibitors of Bacillus subtilis Sfp phosphopantetheinyl transferase; Q9F4F7; 310,000 tested, 3.5% active; Biochemical Sfp PPTase activity, qHTS; Potency, µM, for the others: largest response in the series, negative = inhibition, hits mostly inhibitors;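 also: the enzyme is Sfp with the accession as filed and its product quenches rhodamine fluorescence; 0% = enzyme reaction without inhibitor and -100% = no enzyme wells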
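Compounds were incubated with enzyme (final 15 nM) for 15 min at room temperature before substrate addition started the reaction. Fluorescence at 525 nm excitation, 598 nm emission was recorded immediately and after 30 minutes.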
HP1b binding inh: blocks HP1-beta chromodomain binding to methylated histone tails | P83916 | AlphaScreen HP1-beta / biotin-H3K9me3 peptide binding | Potency, µM (series often up to 114 µM), inactives show top-dose activity change, negative = inhibition, actives largely listed as inhibitors | 390,000 tested, 0.56% active | AID 540317; also: nearly all actives have a fitted effect of over 70% in size
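AlphaScreen: HP1-beta (50 nM) preformed 30 min with biotin-H3(1-18)K9me3 peptide (50 nM) in PBS pH 7.4, 0.01% Tween-20. Compound added for 30 min at RT, then streptavidin donor/nickel chelate acceptor beads (10 ug/mL) for 30 min.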
The depositor's hits bear a star; ? = inconclusive; nt = no result shown; [ ] = remark or other dose. Calls follow the shape of the dose curve; as a rule, active = well fitted curve in the direction sought with a large enough effect; inconclusive = small, poorly fitted or top-dose-only effect, or another doubt; inactive = no such curve, though single readings can be large; an effect the other way counts as inactive or inconclusive. Potency is read from the fitted curve at half-maximal effect.

SMILES | JMJD2A Tudor | BAZ2B inh | G9a inh | L3MBTL1 block | Sfp inh | HP1b binding inh
O=C(CCCn1c(=S)[nH]c2ccccc2c1=O)N1CCOCC1 | 22µM* | ? | -3%[59 µM] | 6% | -12% | 1%
O=C(OC[C@H]1O[C@@H](OC(=O)c2cc(O)c(O)c(OC(=O)c3cc(O)c(O)c(O)c3)c2)[C@H](OC(=O)c2cc(O)c(O)c(OC(=O)c3cc(O)c(O)c(O)c3)c2)[C@@H](OC(=O)c2cc(O)c(O)c(OC(=O)c3cc(O)c(O)c(O)c3)c2)[C@@H]1OC(=O)c1cc(O)c(O)c(OC(=O)c2cc(O)c(O)c(O)c2)c1)c1cc(O)c(O)c(OC(=O)c2cc(O)c(O)c(O)c2)c1 | nt | 0.79µM* | 1.4µM* | 0.1µM* | nt | nt
COc1cccc(-c2nnc(N)o2)c1 | -6% | -2% | 1% | nt | 10% | 21%
CC1(C)CC(=O)C2=C(C1)OC(N)=C(C#N)C2C#Cc1ccccc1 (stereo not given) | -25% | ? | 14µM* | -6% | ? | 42%
CCC1(C)Cc2c(sc3nc(NC)n(C)c(=O)c23)CO1 (stereo not given) | ? | ? | 32µM* | -2% | ? | 31%
COc1cc(C(=S)N2CCOCC2)ccc1OS(=O)(=O)c1ccc(C)cc1 | -9% | -33% | 13%[59 µM] | -2% | 9% | 32%
O=S(=O)(CCSc1nc2ccccc2s1)c1nc2ccccc2s1 | ? | -1% | 7.1µM* | nt | 9% | 56%
O=C(Nc1ccc(N2CCCCC2)cc1)c1ccccn1 | ? | ? | 45µM* | -9% | 1% | ?
Cc1nnc(NC(=O)CSc2nnc(CNC(=O)C34CC5CC(CC(C5)C3)C4)n2C2CCCCC2)s1 | -20% | 8% | 5%[59 µM] | -12% | 18% | 25%
CCCCCC(O)(c1ccccc1)C(CN1CCOCC1)c1ccccc1 (stereo not given) | -14% | 8% | 8% | nt | -15% | 33%
O=C(NCC(c1cccs1)N1CCOCC1)c1ccccc1NS(=O)(=O)c1ccc(Cl)cc1 (stereo not given) | -19% | -1% | 71µM* | -3% | 17% | 12%
CC(=O)Nc1ccc(S(=O)(=O)N(C)CC(=O)Nc2ccccc2N2CCCC2)cc1 | -12% | -28% | 45µM* | 1% | nt | 11%
O=C(CCN1C(=O)C2C3C=CC(C3)C2C1=O)N1CCCCC1 (stereo not given) | -10% | -2% | 4% | 7% | 20% | 56%
COc1cc2[nH]c(=S)nc(NCCC(C)C)c2cc1OC | 25µM* | ? | 18µM* | -10% | 7% | 0%
CCCCn1c(N)c(N(CCC(C)C)C(=O)C2=NN(c3cc(C)ccc3C)C(=O)CC2)c(=O)[nH]c1=O | -1% | 12% | 40µM* | 2% | nt | 55%
CCOC(=O)/C=C1\CN(Cc2cc(OC)c(OC)c(OC)c2)S(=O)(=O)c2ccc(C(F)(F)F)cc21 | -30% | ? | 35µM* | -1% | 11% | 23%
CCCCN(C(=O)CSc1nncn1-c1ccccc1OC)c1c(N)n(Cc2ccccc2)c(=O)[nH]c1=O | -21% | -3% | 56µM* | -5% | 13% | 24%
COC(=O)N1CCC2(CCN(Cc3ccc(C#N)cc3)CC2)CC1 | nt | nt | 3%[12.7 µM] | nt | 8% | nt
Clc1nssc1=Nc1ccccc1 | 79µM* | 28µM* | 2µM* | nt | 20µM* | 35µM*
CCOC(=O)CNC(=O)CSc1nc(-c2cccc(C)c2)ns1 | -1% | 0% | 11µM* | -17% | -39% | -21%
O=C(Cc1c(F)cccc1Cl)OCC(=O)N1CCN(c2ccccc2)CC1 | -17% | nt | nt | -7% | nt | 22%
COc1ccc(N2CC(C)Cn3c2nc2c3c(=O)n(CCc3ccccc3)c(=O)n2C)cc1 (stereo not given) | -3% | 0% | 3.2µM* | 4% | 5% | 25%
COc1ccc(CCNC(=O)c2ccc3c(c2)N(Cc2ccc(F)cc2)CCS3)c(OC)c1 | -31% | -27% | 6% | nt | 4% | 39%
Cc1ccc(-c2nc3sc(C(N)=O)c(N)c3c3c2CCCC3)cc1 | -15% | -31% | -36% | 13% | 40µM* | 46%
COc1ccc(C(CCN2CCOCC2)c2c(OC)cc(OC)c3ccc(=O)oc23)cc1 (stereo not given) | -15% | nt | nt | 1% | nt | 11%
SMILES | JMJD2A Tudor | BAZ2B inh | G9a inh | L3MBTL1 block | Sfp inh | HP1b binding inh
CCCCCn1c(CN2CC(C)OC(C)C2)nc2c1c(=O)n(C)c(=O)n2C (stereo not given) | 2% | 7% | 40µM* | 3% | 25% | 35%
COC(=O)[C@]1(C)N[C@H](CN(C)C(=O)COc2ccccc2)[C@@H]2C(=O)N(C)C(=O)[C@@H]21 | -24% | nt | nt | -2% | nt | 54%
Cn1c2cc(S(C)=O)sc2c2cnn(Cc3ccccc3F)c(=O)c21 (stereo not given) | -18% | nt | nt | nt | nt | nt
Clc1ccc(-c2ccc(CNCc3ccccn3)o2)cc1 | 79µM* | 20µM* | ? | ? | -5% | -1%
N#Cc1ccc(S(=O)(=O)N2CCC(C(=O)Nc3cccc(C(=O)NC4CC4)c3)CC2)cc1 | 13% | 4% | 10%[2.33 µM] | -4% | nt | 30%
C=CCc1ccccc1OCCCCN1CCCC1 | 10µM* | 50µM* | ? | nt | -7% | ?
CCSc1nnc2c(n1)OC(c1sccc1C)N(C(C)=O)c1ccccc1-2 (stereo not given) | -34% | -16% | ? | nt | nt | -4%
Cc1nc2ccccc2c(=O)n1/N=C/c1ccccc1F | 2% | 5% | -1% | nt | 12% | 21%
CSc1nc(=O)[nH]c2nc[nH]c12 | -5%[57.1 µM] | nt | nt | nt | nt | 11%[57 µM]
O=C(c1ccc(=O)oc1)N1CCOCC1 | 45µM* | 50µM* | 22µM* | 4.5µM* | 6% | 22µM*
N#CC1=C2SCN(Cc3ccco3)CN2C(=O)CC1c1ccccc1F (stereo not given) | 5µM* | 56µM* | 0.28µM* | nt | 2µM* | 45µM*
COC(=O)[C@H]1[C@@H]2C[C@H]3c4[nH]c5ccccc5c4CCN3C[C@@H]2CC[C@@H]1O | nt | nt | nt | nt | 2% | nt
CCn1c(=O)cc(C(=O)OC)sc1=Nc1ccc(F)c(F)c1 | ? | -37% | ? | nt | -17% | 1%
C=C[C@@H](C1=CC(=O)C(OC)=C(OC)C1=O)c1ccccc1 | nt | nt | nt | nt | 11µM* | nt
COc1ccccc1CNc1nc(C)c(C(C)=O)s1 | -23% | ? | 11µM* | nt | ? | -19%
O=C(NCc1cc(C(F)(F)F)cc(C(F)(F)F)c1)C12CN(Cc3ccccc3)CC1C(c1cccc([N+](=O)[O-])c1)=NO2 (stereo not given) | -26% | 17% | -48%[12.7 µM] | -6% | -9% | 3%
COc1ccccc1OCC(=O)Nc1ccc(N2CCCCC2)cc1 | ? | ? | 22µM* | ? | -23% | -6%
O=C(O)c1ccc2c(=O)n(-c3ccccc3F)c(=S)[nH]c2c1 | ? | ? | ? | nt | 2% | 20%
Cc1cc(C)cc(NC(=O)CSc2cc(C(=O)c3nccn3C)c3ccccc3n2)c1 | -7% | 10% | -4%[59 µM] | -2% | -3% | 17%
Cc1[nH]nc2c1C1(C(=O)N(Cc3ccc(Cl)cc3)c3ccccc31)C(C#N)=C(N)O2 (stereo not given) | ? | -12% | 50µM* | -3% | -6% | 7%
CC(C)=CCN1CCN(CCC2=C(C)CCCC2(C)C)CC1CCO (stereo not given) | -16% | -13% | -5% | -4% | 16% | 23%
O=C(CCCn1cnc2ccccc2c1=O)Nc1ccccc1F | -9% | 3% | 35µM* | nt | -15% | 18%
